Screens deposited in PubChem BioAssay by National Center for Advancing Translational Sciences (NCATS).
DRD3 antagonist – blocks the human D3 dopamine receptor; actives 2.5% (n = 360,000); AID 652054; D3R cells, DiscoveRx beta-arrestin luminescence, antagonist mode; hits give low values; max response, negative = inhibition, %; in the data active means max response below about -50%; inconclusive means no clear call, values can overlap the other calls; further: on the % scale 0 is the no-effect control and ±100 the full control effect
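Cells plated overnight at 1500 cells/well, then exposed to library compounds with dopamine controls for 90 minutes at 37 degrees C. DiscoveRx reagent added for 30–60 minutes at room temperature; luminescence read, quantitative HTS format.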
PI4K2A inh – inhibitors of human PI4K2A | purified PI4K2A, ADP-Glo luminescence, 1 h; hits give low values | activity change, negative = inhibition, % at 76.9 µM | actives 0.13% (n = 420,000) | AID 1346378; in the data active means activity change below about -50%; inconclusive means mostly about -30% to -49%;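 further: -100% = wells without enzyme as full effect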
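PI4K2A activity was measured by ADP-Glo luminescence: enzyme (4 ug/mL stock) and phosphatidylinositol (1.2 mM stock) in Tris pH 7.5/MgCl2/EGTA/Triton X-100 buffer were reacted with ATP (300 microM stock) for one hour at ambient temperature.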
LDHA block – inhibitors of human lactate dehydrogenase A; purified LDHA, NADH/diaphorase-resazurin fluorescence; hits give low values; activity change, % (values are at about 110 or 230 µM); actives 0.15% (n = 480,000); AID 1347041; in the data active means activity change below about -30%; inconclusive means mostly about -25% to -30%;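 further: plate controls were DMSO wells for no effect and wells without enzyme for full effect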
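Enzyme activity of human lactate dehydrogenase 5 (2 nM; 0.06 mM NADH, 0.2 mM pyruvate, 5 min, RT) is measured via a resazurin/diaphorase fluorescence readout of residual NADH.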
D3 ag – activates the human D3 dopamine receptor | D3R DiscoveRx beta-arrestin cells, luminescence, 90 min | max activation, % | actives 0.58% (n = 410,000); in the data active means max activation above about 30%; further: 0% is about no effect
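Agonist mode: compounds and dopamine controls were applied to plated cells for 90 min at 37 degrees C after an overnight attachment at 1500 cells/well. Luminescent read-out followed 30 - 60 minutes at room temperature with DiscoveRx detection reagent.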
PI5P4K alpha inh – PI5P4K alpha (human) kinase inhibition; PI5P4Kalpha enzyme, ADP-Glo luminescence, 60 min; hits give low values; max response, %; actives 1.2% (n = 330,000); AID 652105; active means max response of -50% or lower; inconclusive means between -30% and -50%; inactive means -30% or higher; further: value at the top dose of about 77 µM; on the % scale 0 is the no-effect control and ±100 the full control effect
Target sequence (P48426 whole entry, looked up): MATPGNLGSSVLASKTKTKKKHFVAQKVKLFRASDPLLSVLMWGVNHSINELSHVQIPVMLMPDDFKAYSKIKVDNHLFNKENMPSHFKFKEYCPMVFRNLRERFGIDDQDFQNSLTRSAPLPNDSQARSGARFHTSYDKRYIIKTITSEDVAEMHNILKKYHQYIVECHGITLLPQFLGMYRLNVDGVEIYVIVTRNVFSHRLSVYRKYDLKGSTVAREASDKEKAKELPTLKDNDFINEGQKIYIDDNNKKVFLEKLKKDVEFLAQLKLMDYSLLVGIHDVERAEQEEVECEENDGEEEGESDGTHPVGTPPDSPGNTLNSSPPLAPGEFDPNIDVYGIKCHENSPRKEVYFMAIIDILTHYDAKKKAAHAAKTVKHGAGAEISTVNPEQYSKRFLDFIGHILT
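Controls without substrate or without enzyme flank wells where PI5P4Kalpha converts substrate using 5 microM ATP (final). Incubation lasts 60 minutes at room temperature; ADP formed is read by ADP-Glo luminescence.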
An asterisk follows results filed as active; u = inconclusive; x = not tested or not shown; ! = not confirmed by another sample. Compounds with a hit are over-represented: about 3.3% of the library has one in this group of screens.

SMILES	DRD3 antagonist	PI4K2A inh	LDHA block	D3 ag	PI5P4K alpha inh
O=C(O)c1ccc(Sc2nnc(-c3cccc(Br)c3)o2)c([N+](=O)[O-])c1	-66*	-5	2	-2	-4
CCCN(CCC)S(=O)(=O)c1ccc(Cl)c([N+](=O)[O-])c1	u	5	0	-15	1
COc1ccc(CCn2c(C)cc(C(=O)COC(=O)c3ccc(NC(=O)CC#N)cc3)c2C)cc1	16	-24	-2	-3	-50*
CCNc1ccccc(C(=O)/C=C/c2ccc3c(c2)OCO3)c1=O	1	-12	22	6	-56*
CNC(=O)CNC(=O)c1cc(Br)ccc1Cl	x	x	-2	x	x
Cc1ccc2nc(C)c(C(=O)N3CCCc4ccc(F)cc43)cc2c1	x	x	-1	x	x
O=C(Nc1ccc(N2CCOCC2)cc1)c1nc2ccccc2nc1N1CCOCC1	x	x	0	x	x
Cc1ccc(-c2nn(-c3cccc(F)c3)cc2CN2CCN(c3ccccn3)CC2)o1	-70*	2	-2	-3	-1
O=Nc1nc2ncccn2c1-c1ccccc1	-57*	-5	16	-14	1
O=C(c1ccc(CN2CCc3ccccc3C2)cc1)N1CCN(c2ccccc2)CC1	-62*	0	-1	0	-5
Oc1ccc(C=Nc2ccc(N3CCOCC3)cc2)c(O)c1	20	-9	17	6	-60*
CCc1ccc(C23CC4CC(CC(C4)C2)C3)cc1N	x	x	9	x	x
C/C(=N\NC(=O)c1ccc(NS(=O)(=O)c2cccs2)cc1)c1ccc(O)cc1O	18	-4	-1	8	-96*
CCc1ccc(S(=O)(=O)Nc2ccc(O)c3c(=O)cc(-c4ccccc4Cl)oc23)cc1	-22	4	-5	-42	5
O=C(NCc1cccc(C(F)(F)F)c1)N1CCc2sccc2C1	x	x	4	x	x
CCCCCCCCN1C(=O)[C@H](CC(=O)NCCCOCCCC)C[C@@]2(C(=O)OC)CCCCC=C12	3	-2	8	87*	6
O=C(O)/C=C/c1cc(C(F)(F)F)ccc1Cl	x	x	2	x	x
Cc1ncoc1C(=O)NC1CCCc2c1cnn2-c1ccc(C(C)(C)C)cc1 (stereo not given)	34	-3	0	30*	3
Cc1nc2ccccc2nc1COC(=O)c1ccc2nccnc2c1	x	x	-6	x	x
CCn1cnc2c1c(=O)n(CC(=O)N(C)Cc1ccc(C)o1)c(=O)n2Cc1ccccc1	x	x	0	x	x
COc1cc(/C=C/c2[nH]c(=O)[nH]c(=O)c2[N+](=O)[O-])cc([N+](=O)[O-])c1O	-22	-20	0	-7	-84*
CCCCCOc1ccc(/C=N/NC(=O)CSc2nnc(-c3ccc(OC)cc3)n2-c2ccc(C)cc2)cc1	x	-5	x	x	x
COc1ccc2c(C)c(CC(=O)Nc3ccc4c(c3)OCO4)c(=O)oc2c1	x	x	17	x	x
COC(=O)c1[nH]c2ccccc2c1NC(=O)Oc1ccccc1	-52*	-6	2	-2	0
O=C1CS(=O)(=O)N(Cc2cccc(F)c2)c2ccc(Br)cc21	-11	-4	0	-3	-17
SMILES	DRD3 antagonist	PI4K2A inh	LDHA block	D3 ag	PI5P4K alpha inh
COc1cc(/C=C2\SC(=Nc3ccccc3)N(CCc3c[nH]c4ccccc34)C2=O)ccc1OC(C)C(=O)O (stereo not given)	6	2	-15	10	u
COc1cc(NC(=O)c2ccccc2Br)ccc1NC(=O)c1cc2ccccc2o1	x	x	-3	x	x
O=c1[nH]c2ccccc2cc1-c1noc(-c2cccnc2)n1	8	-4	1	48*	x
COc1ccc(N=C2NC(=O)/C(=C/c3ccco3)S2)cc1	-10	-10	-7	-8	-27
CCOC(=O)N1CCN(C(=O)CSc2nc3c([nH]c4ccccc43)c(=O)n2CC)CC1	27	-3	-4	46*	-2
CC(=NNC(=O)c1ccc(NS(=O)(=O)c2ccc(Br)cc2)cc1)c1cccnc1	22	-8	-2	3	-53*
O=C(C[C@H]1CC[C@H]2[C@@H](COC[C@@H](O)CN2S(=O)(=O)c2ccccc2)O1)N[C@@H]1CCN(Cc2ccccc2)C1	-71*	-1	-2	-13	-8
Cc1ccc(OCC(O)Cn2c(N)nc3c2c(=O)n(C)c(=O)n3C)cc1 (stereo not given)	3	4	5	53*	-4
CCc1nc2ccc(C(=O)NC3CCN(Cc4ccccc4)CC3)cn2c1N(C)Cc1cccs1	-77*	-4	-1	-29	0
CC1(C)CC(=O)C2=C(C1)NC(=O)CC2c1cccc(OCc2ccccc2)c1 (stereo not given)	x	x	3	x	x
O=C(CNS(=O)(=O)c1ccc(Br)cc1Cl)OCC(=O)c1ccc[nH]1	23	3	-2	3	2
Cc1ccc(SCCC(=O)Nc2c(C)nn(C)c2C)cc1C	x	x	4	x	x
Cn1c(C(=O)NCCN2CCc3ccccc3C2)cc2c(=O)n(C)c3ccccc3c21	-88*	8	3	-12	-2
CCCn1c(SCC(=O)N2CCN(c3ccccc3)CC2)nc2ccccc2c1=O	16	0	-9	8	1
CS(=O)(=O)c1nc(-c2ccccc2)cc(-c2ccccc2)c1C#N	-66*	8	1	3	7
COc1ccc(NC(=O)/C(Cl)=C(/Cl)S(=O)(=O)Cc2ccc(C)cc2)cn1	-77*	4	-3	-7	-7
CCC(C)Sc1cccc(-c2nc3ccc(C)cn3c2NC2CCCCC2)c1 (stereo not given)	64	0	1	53*!	0
CN(C)c1ccc(C(=C2C=CC(=[N+](C)C)C=C2)c2ccc(N(C)C)cc2)cc1	x	-59*	9	-13	x
CCOC(=O)c1c(CN2CCC(C(N)=O)CC2)nc2ccccc2c1C	x	x	-1	x	x
Cc1cccnc1NC(=O)c1cc(-c2cccs2)nc2ccccc12	x	x	10	x	x
CC(C)NC(=S)NNC(=O)C1CC1	x	x	0	x	x
CC[C@@]1(c2ccccc2)C(=O)N(C(=O)OC)N1C(=O)OC	0	1	-2	27	0
COc1ccc(/C=C2/SC(=S)N(c3ccc(S(=O)(=O)Nc4nccs4)cc3)C2=O)cc1	-54*	-1	-6	16	-67*
COc1ccc(C2=NOC(C(=O)NCc3ccccn3)C2)cc1 (stereo not given)	5	0	-6	1	u
COC(=O)c1c(NC(=O)C2CC2)sc(C)c1C	x	x	-1	x	x
C=CCn1c(SCc2c(C)noc2C)nc2ccccc2c1=O	-20	2	-9	-11	x
CCc1nc2ccc(C(=O)Nc3cc(-c4ccccc4)ccc3OC)cn2c1N(CCN(C)C)CC1CC1	-69*	-8	-1	-19	1
COC(=O)[C@H](CC(C)C)NC(=O)Cn1nc(N2CCN(c3ccccc3)CC2)ccc1=O	x	x	-5	x	x
C/C(Nc1ccccc1C(F)(F)F)=C1/CCOC1=O	-10	-3	-4	-6	9
CCOC(=O)c1ccc(NC(=O)CN2CCN(C(=O)c3ccco3)CC2)cc1	15	2	1	36*	-4
